PubChem BioAssay AID1159580 (chemical genetic matrix, 2015)
Where “and” joins values, the source holds several entries; their conditions need not be identical. Identical values can stand only once. The campaign covered roughly 5,500 compounds. About 2,000 (36%) were called active. Not shown: some 18% with an inconclusive outcome. No stated cut-off is given here; in the data, active means normalized growth mostly below about 0.91 (no sharp cut-off); inconclusive means no clear call, values can overlap the other calls; inactive means mostly above about 0.92. This is one part of the list.

Assay: chemical genetic growth profiling, strain panel (AID 1159580);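 further: tested at 20 µM; growth read once vehicle control cultures reached saturation at 30 °C; 1 = growth at the plate median or of vehicle wells; lower values mean less growth of the strain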
Settings: S. cerevisiae deletion strains, growth OD

Measured: normalized growth

Cc1ccc(S(=O)(=O)NC(=O)NN2CCCCCC2)cc1
inactive: locus YAL013W, strain DEP1, hits give low values 0.996 | locus YAL021C, strain ccr4, hits give low values 0.999 | locus YAL026C, strain drs2, hits give low values 0.974 | locus YAL030W, strain snc1, hits give low values 0.991 | locus YAL040C, strain CLN3, hits give low values 1.05 | locus YBL061C, strain skt5, hits give low values 0.986 | locus YBR009C, strain hhf1, hits give low values 0.994 | locus YBR021W, strain FUR4, hits give low values 0.986 | locus YBR023C, strain chs3, hits give low values 0.981 | locus YBR171W, strain sec66, hits give low values 0.99 | locus YBR229C, strain ROT2, hits give low values 0.995 | locus YBR231C, strain swc5, hits give low values 0.999 | locus YBR279W, strain paf1, hits give low values 0.994 | locus YCL011C, strain gbp2, hits give low values 0.987 | locus YCL016C, strain dcc1, hits give low values 0.953 | locus YCL029C, strain bik1, hits give low values 0.99 | locus YCL061C, strain MRC1 (second series), hits give low values 0.998 | locus YCL069W, strain vba3, hits give low values 0.986 | locus YCR088W, strain abp1, hits give low values 0.984 | locus YDL005C, strain med2, hits give low values 0.989 | locus YDL035C, strain GPR1, hits give low values 0.997 | locus YDL040C, strain nat1, hits give low values 0.991 | locus YDL074C, strain BRE1, hits give low values 1.06 | locus YDL101C, strain DUN1, hits give low values 0.997 | locus YDL134C, strain PPH21, hits give low values 0.987 | locus YDL185W, strain tfp1, hits give low values 0.983 | locus YDL192W, strain arf1, hits give low values 0.988 | locus YDR001C, strain nth1, hits give low values 0.986 | locus YDR069C, strain doa4, hits give low values 1 | locus YDR101C, strain arx1, hits give low values 0.989 | locus YDR137W, strain rgp1, hits give low values 0.932 | locus YDR150W, strain NUM1, hits give low values 1 | locus YDR159W, strain sac3, hits give low values 0.969 | locus YDR162C, strain NBP2, hits give low values 0.999 | locus YDR195W, strain ref2 0.996 | locus YDR297W, strain sur2, hits give low values 1 | locus YDR318W, strain mcm21, hits give low values 0.977 | locus YDR334W, strain swr1, hits give low values 0.978 | locus YDR335W, strain msn5, hits give low values 0.973 | locus YDR363W, strain ESC2, hits give low values 1.01 | locus YDR388W, hits give low values 0.985 | locus YDR392W, strain spt3, hits give low values 0.861 | locus YDR502C, strain sam2, hits give low values 0.991 | locus YEL003W, strain gim4, hits give low values 1.01 | locus YEL037C, strain rad23, hits give low values 0.975 | locus YEL061C, strain CIN8 (second series), hits give low values 1 | locus YEL061C, strain CIN8, hits give low values 1 | locus YER002W, strain NOP16, hits give low values 1 | locus YER015W, strain faa2, hits give low values 1 | locus YER016W, strain bim1, hits give low values 0.976 | locus YER110C, hits give low values 0.988 | locus YER111C, strain swi4, hits give low values 0.987 | locus YER155C, strain BEM2 (second series), hits give low values 0.972 | locus YER155C, strain BEM2, hits give low values 0.988 | locus YER167W, strain BCK2, hits give low values 0.984 | locus YFR010W, strain ubp6, hits give low values 1.02 | locus YGL078C, strain dbp3, hits give low values 0.987 | locus YGL086W, strain mad1, hits give low values 0.999 | locus YGL167C, strain pmr1, hits give low values 0.992 | locus YGL173C, strain kem1, hits give low values 0.998 | locus YGL227W, strain vid30, hits give low values 1.01 | locus YGL240W, strain doc1, hits give low values 1 | locus YGL248W, strain PDE1, hits give low values 1 | locus YGL253W, strain hxk2, hits give low values 1.02 | locus YGR078C, strain PAC10, hits give low values 1.04 and 0.986 | locus YGR135W, strain pre9, hits give low values 0.965 | locus YGR229C, strain SMI1, hits give low values 1.01 and 1.05 | locus YGR252W, strain gcn5, hits give low values 0.96 | locus YHR013C, strain ard1, hits give low values 0.966 | locus YHR027C, strain rpn1, hits give low values 1 | locus YHR030C, strain SLT2, hits give low values 0.992 and 1.02 | locus YHR079C, strain IRE1 (second series), hits give low values 0.988 | locus YHR079C, strain IRE1, hits give low values 1.02 | locus YHR094C, strain hxt1, hits give low values 0.98 | locus YHR129C, strain ARP1, hits give low values 0.993 | locus YHR142W, strain chs7, hits give low values 0.986 | locus YHR200W, strain rpn10, hits give low values 0.984 | locus YIL066C, strain RNR3, hits give low values 1 | locus YIL073C, strain SPO22, hits give low values 0.925 | locus YIL125W, strain kgd1, hits give low values 0.982 | locus YIR030C, strain dcg1, hits give low values 0.978 | locus YJL092W, strain hpr5, hits give low values 0.991 | locus YJL095W, strain BCK1 (second series), hits give low values 0.982 | locus YJL095W, strain BCK1, hits give low values 1.03 and 1.02 | locus YJL115W, strain asf1, hits give low values 0.979 | locus YJL129C, strain trk1, hits give low values 0.952 | locus YJL134W, strain LCB3, hits give low values 0.995 | locus YJL154C, strain vps35, hits give low values 0.989 | locus YJL164C, strain tpk1, hits give low values 0.991 | locus YJL166W, strain qcr8, hits give low values 0.997 | locus YJL168C, strain set2, hits give low values 0.987 | locus YJL187C, strain SWE1 (second series), hits give low values 1.02 | locus YJL187C, strain SWE1, hits give low values 0.992 | locus YJR043C, strain POL32, hits give low values 1.02 | locus YJR066W, strain TOR1, hits give low values 0.948
